Data on 39 compounds can be found in PubChem BioAssay (EPA / NIEHS).

Several values for one entry are separate records, joined by “and”; a condition that tells them apart may be missing. Identical values can stand only once. Some structures have more than one record in an assay (separate samples or runs), and their calls can disagree. Activity calls are given as the source filed them. Rule for the calls: active = hit-call score of the fitted dose curve at least 0.9, where 1 is the maximum; inactive = score below 0.9.

A short description of this assay: ATG_BRE_CIS: Attagene CIS-FACTORIAL HepG2 Assay for human Bone Morphogenetic Protein (BMP) Response Element (BRE) (AID 2282933). As to conditions: HepG2 BMP response element reporter, Attagene transcription factor profiling; actives raise or lower the signal. Here is the method: ATG_CIS is a cell-based, multiplexed-readout assay that uses HepG2, a human liver cell line, with measurements taken at 24 hours after chemical dosing in a 24-well plate.ATG_BRE_CIS is one of 52 assay component(s) measured or calculated from the ATG_CIS assay. It is designed to make measurements of mRNA induction, a form of inducible reporter, as detected with fluorescence intensity signals by Reverse transcription polymerase chain reaction (RT-PCR) and Capillary electrophoresis technology.Data from the assay component ATG_BRE_CIS was analyzed into 1 assay endpoint. This assay endpoint, ATG_BRE_CIS, was analyzed with bidirectional fitting relative to DMSO as the negative control and baseline of activity. Using a type of inducible reporter, measures of mRNA for gain or loss-of-signal activity can be used to understand the reporter gene at the transcription factor-level as they relate to the gene SMAD1. Furthermore, this assay endpoint can be referred to as a primary readout, because this assay has produced multiple assay endpoints where this one serves a reporter gene function. To generalize the intended target to other relatable targets, this assay endpoint is annotated to the dna binding intended target family, where the subfamily is Smad protein.
Human liver HepG2 cells are transiently transfected with multiple reporter transcription units (MRTUs) in 6-well plates using FuGene 6 reagent (Roche; 3 ml FuGene/1 mg DNA). The MRTU constructs are regulated by a cis-regulating element (promoter). […] A major difference between the CIS and TRANS system is that in CIS activities of endogenous TFs are measured, whereas the TRANS assay evaluates changes in activities of exogenous, chimeric NR-Gal4 proteins. […] At the end of 24 hour incubation, total RNA was isolated using TriZol reagent (Invitrogen). The isolated RNA is then reverse-transcribed using oligo(dT) primer and Mo-MLV reverse transcriptase (Invitrogen) with DNAse I (Ambion) treatment for 30 min. The one-tenth of the produced cDNA was amplified by PCR using Taq DNA polymerase (Invitrogen) and two reporter sequence-specific primers. The PCR products were fluorescently labeled by primer extension with 6-arboxyfluorescein (6-FAM) 5'-labeled reporter sequence-specific primer (2 min at 95 C, 20 s at 68 C and 10 min at 72 C) and these products were digested with 5U of HpaI (New England Biolabs) for 2h at 37 C. The fragments were purified using Qiaquick PCR columns (Qiagen), analyzed on an ABI 3130xL genetic analyzer (Applied Biosystems) with peak positions identified by using a set of X-rhodamine (ROX)-labeled MapMarker1000 molecular weight standards (BioVentures). The raw capillary electrophoresis data was processed using Attagraph software (Attagene).
Consider `NNC(=O)c1ccncc1`, for which the compound was called inactive.
Turning to `CC(C)c1nnc2ccc(-c3ocnc3-c3cc(F)ccc3F)cn12`, the compound was classed as inactive.
On the same count and under the same terms, the entry for `OC(CCl)CCl` is “inactive”; for `Cc1nc(-c2ccccn2)ncc1C(=O)Nn1cc(C)c2cc(F)ccc21` it is “inactive”.
Usually AC50 stands for the concentration at which the activity in the assay is half-maximal. Consider `CCCCCCCCCCCCCCO`, for which the AC50 is 166 µM (active).
On to `c1ccc2cc3ccccc3cc2c1`, for which the result was inactive.
On to `CCc1cccc(CC)c1N`, for which the compound was called inactive.
The same measure, in the same setting: the entry for `Cc1cccc(O)c1C` is “inactive”; for `CCCCN1C(=O)[C@@H]([C@H](O)C2CCCCC2)NC(=O)C12CCN(Cc1ccc(Oc3ccc(C(=O)O)cc3)cc1)CC2` it is “inactive”.
Still for that read-out and setting: then `CNC(C)=O`, with “inactive”; and `OC(Cn1cncn1)(Cn1cncn1)c1ccc(F)cc1F`, with “inactive”.
For `CCCC(CCC)C(=O)O`, the outcome was inactive.
On to `Nc1ccn([C@@H]2O[C@H](CO)[C@@H](O)[C@@H]2O)c(=O)n1`, for which the compound was classed as inactive.
Same read-out and setting: the entry for `CCCOc1ccc(S(=O)(=O)N2CCN(CC)CC2)cc1-c1nc2c(CC)n(Cc3ccccn3)nc2c(=O)[nH]1` is “inactive”.
In the case of `OCc1c[nH]c2ccccc12`, the result was inactive; the AC50 is 48.6 µM (active) and 85.4 µM (active) and 50.3 µM (active).
Consider `CC(C)CC(C)O` (stereo not given), for which the result was inactive.
In the case of `CC(C)CCCCCCOC(=O)C1CCCCC1C(=O)OCCCCCCC(C)C` (stereo not given), the compound was classed as inactive.
The same measure, in the same setting: then `FC(F)(F)COC(OCC(F)(F)F)OCC(F)(F)F`, with “inactive”; and `OC[C@H]1O[C@@H]2O[C@H]3[C@H](O)[C@@H](O)[C@@H](O[C@H]4[C@H](O)[C@@H](O)[C@@H](O[C@H]5[C@H](O)[C@@H](O)[C@@H](O[C@H]6[C@H](O)[C@@H](O)[C@@H](O[C@H]7[C@H](O)[C@@H](O)[C@@H](O[C@H]1[C@H](O)[C@H]2O)O[C@@H]7CO)O[C@@H]6CO)O[C@@H]5CO)O[C@@H]4CO)O[C@@H]3CO`, with “inactive”.
Same read-out and setting: then `NC(=O)N(O)[C@@H]1COc2cc(OCc3ccccc3)ccc21`, with “inactive”; and `C[Si](C)(C)C(F)(F)C(F)(F)C(F)(F)F`, with “inactive”; and `NC(N)=O`, with “inactive”.
`CCCCCCCC/C=C\CCCCCCCC(=O)OC[C@@H](O)[C@H]1OC[C@H](O)[C@H]1O`: the outcome was inactive.
Still for that read-out and setting: then `CCn1nc(C)c2c1C(=O)NCC(c1ccc(O)cc1)=N2`, with “inactive”; and `NC(=O)N1c2ccccc2C=Cc2ccccc21`, with “inactive”; and `FC(F)C(F)(F)COCC1CO1` (stereo not given), with “inactive”.
As for `Cc1ccc(S(=O)(=O)NC(=O)NN2CCCCCC2)cc1`, the compound was called inactive.
Take `c1ccc2c(c1)-c1cccc3c1c-2cc1ccccc13`: the call was inactive.
On the same count and under the same terms, then `O=C(Cl)C(F)(F)C(F)(F)C(F)(F)C(=O)Cl`, with “inactive”.
On the same count and under the same terms, then `Cn1cc[nH]c1=S`, with “inactive”.
For the compound `CC(=O)c1ccccc1`, the compound was called inactive.
On the same count and under the same terms, the entry for `CC[C@H](C)C(=O)O[C@H]1C[C@H](O)C=C2C=C[C@H](C)[C@H](CC[C@@H](O)C[C@@H](O)CC(=O)O)[C@H]21` is “inactive”; for `CCCCOC(=O)c1ccccc1` it is “inactive”; for `O=S(=O)(O)c1ccc(N=Nc2c(O)ccc3cc(S(=O)(=O)O)ccc23)cc1` it is “inactive”.
For `O=C1CN(N=Cc2ccc([N+](=O)[O-])o2)C(=O)N1`, the call was inactive.
The same measure, in the same setting: the entry for `O=C(O)[C@H](O)[C@@H](O)C(=O)O` is “inactive”; for `CCCCCCOC(=O)CC(CC(=O)OCCCCCC)(OC(=O)CCC)C(=O)OCCCCCC` it is “inactive”.
Still for that read-out and setting: then `CCOC(N)=O`, with “inactive”.
Regarding `CCCCCCCCCC`, the compound was called inactive.
